Screening data as filed in PubChem BioAssay.
ALR inh: human ALR oxidase inhibition via reduced H2O2. 3.8% of 290,000 active. purified ALR, DTT oxidation, H2O2 HRP-luminol luminescence. AID 485317. P55789. inhibition, % (no concentration beside the values);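 active means mean replicate inhibition above about 79%, with every replicate also reaching it, limit read from the data; inconclusive means only one of the two criteria met; inactive means mean below limit and not every replicate reaching it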
APOBEC3A inh: blocks human APOBEC3A ssDNA deamination | P31941 | recombinant A3A, FAM/TAMRA ssDNA deamination fluorescence | inhibition, % at 20 µM | 0.41% of 330,000 active | AID 493011;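 active means at least 40% inhibition at 20 µM here, with at most 30% in a related deaminase screen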
APOBEC3G inh: blocks human APOBEC3G single-stranded DNA deamination; Q9HC16; recombinant A3G, ssDNA deamination FAM/TAMRA fluorescence; inhibition, % at 20 µM; 0.28% of 330,000 active; AID 493012;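 active means inhibition of at least 40% at 20 µM, with no more than 30% in the related APOBEC3A deaminase screen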
CendR NRP1 mod: NRP-1/CendR interaction modulation; O14786; FAM-RPARPAR peptide binding to NRP-1, fluorescence polarization; 0.85% of 360,000 active; AID 602438; inhibition, % at 25 µM;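 active means inhibition or corrected inhibition above about 18%, plus a signal ratio from 0.5 to 1.5, limit read from the data, passing the limit was not always enough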
Target sequence (O14786 whole entry, looked up): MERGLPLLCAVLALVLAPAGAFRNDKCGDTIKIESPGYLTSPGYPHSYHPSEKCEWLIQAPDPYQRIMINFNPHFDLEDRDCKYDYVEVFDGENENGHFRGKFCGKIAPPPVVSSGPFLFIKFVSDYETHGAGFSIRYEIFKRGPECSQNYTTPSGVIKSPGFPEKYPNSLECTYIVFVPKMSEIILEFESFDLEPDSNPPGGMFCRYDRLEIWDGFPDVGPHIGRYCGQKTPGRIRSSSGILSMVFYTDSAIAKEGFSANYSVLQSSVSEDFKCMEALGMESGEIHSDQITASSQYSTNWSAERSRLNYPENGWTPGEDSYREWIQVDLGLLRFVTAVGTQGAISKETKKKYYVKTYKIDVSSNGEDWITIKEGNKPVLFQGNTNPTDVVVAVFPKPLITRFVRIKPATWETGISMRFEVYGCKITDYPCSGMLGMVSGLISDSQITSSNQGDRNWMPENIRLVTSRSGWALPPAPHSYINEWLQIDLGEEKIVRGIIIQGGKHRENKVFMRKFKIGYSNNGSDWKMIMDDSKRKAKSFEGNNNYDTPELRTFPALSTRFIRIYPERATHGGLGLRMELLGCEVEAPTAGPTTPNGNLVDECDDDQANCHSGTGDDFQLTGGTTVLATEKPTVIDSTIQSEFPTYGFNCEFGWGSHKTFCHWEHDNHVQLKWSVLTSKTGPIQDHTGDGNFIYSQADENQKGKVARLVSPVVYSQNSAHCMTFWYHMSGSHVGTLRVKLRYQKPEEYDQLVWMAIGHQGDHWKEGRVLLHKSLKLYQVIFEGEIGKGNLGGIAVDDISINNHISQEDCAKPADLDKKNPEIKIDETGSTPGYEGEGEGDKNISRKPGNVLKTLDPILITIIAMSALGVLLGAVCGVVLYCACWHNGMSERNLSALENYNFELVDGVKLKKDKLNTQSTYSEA
PfM18AAP inh: blocks P. falciparum M18 aspartyl aminopeptidase | 1.2% of 290,000 active | inhibition, % at 7.35 µM | recombinant PfM18AAP, H-Glu-NHMec fluorogenic cleavage;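 active means inhibition above the campaign mean inhibition over all tested compounds plus 3 SD, cut at about 28% in these data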
Yeast superoxide: caloric restriction mimetics inhibiting age-related superoxide in yeast. S. cerevisiae aged cells, superoxide DHE fluorescence; active compounds read low. superoxide response (% of plate mean), % at 10 µM. 0.18% of 330,000 active;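 active means superoxide response under a set limit, about three screen SD below normal, cut at about 65% in these data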;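 further: yeast aged for seven days with compound at 30 °C before DHE staining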
Of the large screens only hits and unclear results are named; the others gave an inactive call; ! = not confirmed by another sample. An excerpt weighted towards active compounds, which were near 5.2% of everything screened.

CCN(CCNC(=O)C1CC(=O)N(CCc2ccccc2)C1)c1ccccc1 (stereo not drawn)	ALR inh 99
CCOC(=O)c1cc2occc2n1CCCN1C(=O)c2ccccc2C1=O	none
CC(=O)Nc1ccc(N(C(=O)Cn2nnc3ccccc32)C(C(=O)NC2CCCC2)c2ccc(O)c(O)c2)cc1 (stereo not drawn)	ALR inh 92, PfM18AAP inh 65
O=C(CS(=O)c1cccc(C(F)(F)F)c1)Nc1ccccc1Cl (stereo not drawn)	none
CCN(C(=O)CN1C(=O)NC(CCSC)C1=O)C1CCS(=O)(=O)C1 (stereo not drawn)	none (no result: PfM18AAP inh)
Clc1ccc2[nH]c3c(c2c1)CCc1cn[nH]c1-3	ALR inh 99
CCOc1nc(N=C(N)N)nc2c(C)cccc12	none
COc1ccc(-n2c(C)cc(C(=O)Cn3nc(C(=O)O)c4ccccc4c3=O)c2C)cc1	CendR NRP1 mod 29.8
O=C(CSc1nc2ccccc2[nH]1)Nc1nc(-c2ccc(Br)cc2)cs1	ALR inh 97.8
O=C(COc1ccc(Cl)cc1)NCc1nnc(SCC(=O)NCCc2ccccc2)o1	CendR NRP1 mod 20
CCc1ccc(N(C(=O)c2snc(C(N)=O)c2N)C(C(=O)NCC2CCCO2)c2ccco2)cc1 (stereo not drawn)	none
Cc1cc(C)c(S(=O)(=O)Nc2ccc(N(C)C)cc2)c(C)c1-n1cnnn1	ALR inh 99
O=C(NCCN1CCOCC1)c1ccc(CS(=O)(=O)c2c(Cl)cccc2Cl)o1	none
Cc1ccc(C23OCCN2CCn2nc4ccccc4c23)cc1 (stereo not drawn)	none (no result: PfM18AAP inh)
Cc1ccc(Cn2ncc3c(NCCN(C)C)ncnc32)cc1	none
O=C1c2ccccc2C(Nc2ccc3c(c2)OCCO3)N1Cc1ccc2c(c1)OCO2 (stereo not drawn)	ALR inh 98
O=c1[nH]c2ccccc2cc1CN(Cc1cccnc1)S(=O)(=O)c1ccc([N+](=O)[O-])cc1	none
Cc1nc(C(=O)N2CCC(C)(C(=O)NS(=O)(=O)C3CC3)C2)c(C)o1 (stereo not drawn)	none (no result: ALR inh, APOBEC3A inh, APOBEC3G inh, PfM18AAP inh, Yeast superoxide)
O=C(O)c1cccc2c1Cc1cc(Cl)ccc1-2	CendR NRP1 mod 24.8 (no result: ALR inh, APOBEC3A inh, APOBEC3G inh, PfM18AAP inh, Yeast superoxide)
CCn1cc(Br)c(C(=O)Nc2cccc(SC)c2)n1	ALR inh 98.6
CC1CCC(NC(=O)c2ccc(-n3cncn3)c([N+](=O)[O-])c2)CC1 (stereo not drawn)	none (no result: PfM18AAP inh)
COc1ccc(C(=O)NCCS(=O)(=O)NC2CCCC2)cc1	none (no result: ALR inh, PfM18AAP inh)
C/C(=N\NC(=O)CNC(=O)c1ccc(Br)cc1)c1ccco1	none
O=C(NCc1n[nH]c(=S)n1-c1ccc(Br)cc1)c1ccc(S(=O)(=O)N2CCCC2)cc1	ALR inh 91
C[N+](C)(C)CCCCCC[N+](C)(C)C	none (no result: PfM18AAP inh)
COc1cc(/C=C2\SC(N)=NC2=O)cc(Br)c1O	none
O=C(Oc1ccc2cc(Br)ccc2c1)N1CCCCCC1	Yeast superoxide 58 (no result: CendR NRP1 mod)
Cn1c(=O)c2[nH]c(CCc3ccncc3)nc2n(C)c1=O	none (no result: ALR inh, APOBEC3A inh, APOBEC3G inh, PfM18AAP inh, Yeast superoxide)
Cc1c(C)n(CC(O)CN2CCCCCC2)c2ccccc12 (stereo not drawn)	ALR inh 97.5
NCCc1cnc[nH]1	CendR NRP1 mod 19.2! (no result: ALR inh)
CCC12CN(C(=O)c3ccc([N+](=O)[O-])cc3)CC(CC)(CN(C(=O)c3ccc([N+](=O)[O-])cc3)C1)C2=O	none
NCCc1nnc(SCC(=O)Nc2cccc(Cl)c2)o1	ALR inh 99
O=C(NNS(=O)(=O)c1ccccc1[N+](=O)[O-])c1ccccc1Cl	none
C(=Nc1ccc(N2CCOCC2)cc1)c1c[nH]c2ccccc12	ALR inh 99
Cc1ccc(NC(=O)CSc2nncs2)cc1Cl	ALR inh 99 (no result: PfM18AAP inh)
COc1cc(NC(=O)CSc2nc(=O)n(CCCN3CCOCC3)c3c2CCC3)cc(OC)c1	ALR inh 99 (no result: PfM18AAP inh)
Clc1ccc2nc(CN3CCCCCC3)cn2c1	none
COc1ccc(-c2nc(CSCC(=O)NC3CCCc4ccccc43)c(C)o2)cc1OC (stereo not drawn)	none (no result: ALR inh)
CCc1c(O)nc(SCC(=O)Nc2ccc3c(c2)CCC3)[nH]c1=O	ALR inh 100
OC(COCc1cccs1)CN1CCN(c2cccc(Cl)c2)CC1 (stereo not drawn)	ALR inh 91.4
CC(=O)N1CCN(C(=O)CCNS(=O)(=O)c2ccccc2)CC1	none (no result: PfM18AAP inh)
CC(=O)Nc1ccc(SC[C@H](C)CN2CC[C@H](O)CCC2=O)cc1	ALR inh 98 (no result: PfM18AAP inh)
Cc1ccccc1NC(=O)c1cccc(NC(=O)CCC(=O)O)c1	CendR NRP1 mod 23 (no result: ALR inh)
Cn1ccnc1SCc1ccc([N+](=O)[O-])cc1	ALR inh 99
COc1cccc(-n2c(CNC(=O)OC(C)(C)C)n[nH]c2=S)c1	ALR inh 89
O=C(c1ccc(-c2cccc(C(F)(F)F)c2)o1)N1CCCC(C(F)(F)F)C1 (stereo not drawn)	CendR NRP1 mod 21.5 (no result: PfM18AAP inh)
COC(=O)c1sc(N2C(=O)C(=O)/C(=C(/O)c3ccccc3)C2c2ccco2)nc1C (stereo not drawn)	ALR inh 90
Cc1c(NC(=O)c2cccc(NC(=O)COc3ccccc3)c2)c(=O)n(-c2ccccc2)n1C	none (no result: ALR inh, PfM18AAP inh)
CC1(C)S[C@@H]2[C@H](NC(=O)COc3ccccc3)C(=O)N2C1C(=O)OCC1CCCCC1 (stereo partly drawn)	CendR NRP1 mod 25.4 (no result: PfM18AAP inh)
Cc1cccc(N2C(=O)CSC2c2cccnc2)c1 (stereo not drawn)	ALR inh 99
Cc1cccc(C)c1NC(=O)NCCCN1CCN(c2ccccc2)CC1	ALR inh 82
CCOC(=O)c1cc(C#N)c(N2CCN(c3ccc(OC)cc3)CC2)[nH]c1=O	ALR inh 93
CCN(CC)c1ccc(CNc2nc3ccccc3n2C)cc1	ALR inh 98
O=C(c1ccc([N+](=O)[O-])cc1)N1CCN=C1SCc1ccccc1	none (no result: ALR inh)
CCCCCCCCNc1ccccc1S(=O)(=O)NCc1ccccc1	none (no result: ALR inh, PfM18AAP inh)
CC(C)(C)[C@H]1COC(=O)[C@H](NC(=O)OCC2c3ccccc3-c3ccccc32)C/C=C\C[C@@H](CC(=O)N[C@@H](CO)Cc2ccccc2)C(=O)N1	CendR NRP1 mod 19.2 (no result: PfM18AAP inh)
CC(C)CCNC(=O)C1CCN(S(=O)(=O)c2ccc3c(c2)CCC(=O)N3)CC1	ALR inh 84.5
CC(C)(C)OC(=O)C[C@H]1C/C=C\C[C@@H](CC(=O)NCCO)C(=O)NC[C@H](c2ccccc2)OC1=O	none (no result: PfM18AAP inh)
O=C1CSC(=S)N1/N=C/c1ccc(C(F)(F)F)cc1	PfM18AAP inh 31 (no result: ALR inh)
CCC(C(=O)NC(C)(C)C)N(Cc1cccs1)C(=O)CNS(=O)(=O)c1ccccc1 (stereo not drawn)	none
OC1(c2nc3ccccc3[nH]2)CCCCC1	none (no result: ALR inh, PfM18AAP inh)
CCOC(=O)[C@]12CCCC=C1N(Cc1ccccc1)C(=O)[C@H](CC(=O)NCCCOC)C2	none (no result: ALR inh, APOBEC3A inh, APOBEC3G inh, PfM18AAP inh, Yeast superoxide)
CCCNC(=O)/C=C/c1ccc(S(=O)(=O)Nc2ccccc2OC)cc1	none
O=C(CSc1nnc(NC(=O)c2ccccc2)s1)NCc1ccco1	none
CCCc1nc2ccccc2n1C(CC)C(=O)NC(C)(C)C (stereo not drawn)	none (no result: ALR inh, APOBEC3A inh, APOBEC3G inh, PfM18AAP inh, Yeast superoxide)
CCOc1ccc(NCc2cccn2-c2nnc(N3CCC(C(=O)NCCCN4C(C)CCCC4C)CC3)s2)cc1 (stereo not drawn)	ALR inh 99
